# Measurements: PubChem BioAssay
# Calls of active or inactive are those of the source.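 Rule for the calls: active = viability at or under a set limit in both replicates, limit being median viability minus 3 SD (cut at about 48% in these data, passing the limit was not always enough); inconclusive = at or under the limit in just one replicate; inactive = at or above the limit in both replicates.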
# Experiment: growth inhibitors of H69AR lung tumor, primary screen, human, duplicate replicates (AID 580);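 note: 100% = mean luminescence of untreated wells and 0% = no signal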
# Conditions: H69AR lung tumor cells viability, ATP luminescence, 72 h; at 10 µM; active compounds read low
row,SMILES,viability
1,O=C1C2ON(c3ccc(Cl)cc3)C(c3ccco3)C2C(=O)N1c1ccccc1 (stereo not given),100% (inactive)
2,CCOC(=O)N1CCN(C(=O)c2ccc3c(=O)n(Cc4ccc(OC)cc4)c(=S)[nH]c3c2)CC1,72.5% (inactive)
3,O=C(O)/C=C/c1ccc(O)c(O)c1,97.9% (inactive)
4,COC(=O)Nc1sc2c(c1C(N)=O)CCCCCC2,99.5% (inactive)
5,CC1(C)NC(=O)N(CC(O)CN2CCCC2)C1=O (stereo not given),97.2% (inactive)
6,Cc1cc(=O)n2nc(N3CCCC(C(=O)N4CCc5ccccc54)C3)sc2n1 (stereo not given),85.8% (inactive)
7,CCN(CC)S(=O)(=O)c1cccc(-c2nnc(SCCOc3ccccc3C)o2)c1,87.9% (inactive)
8,CCOC(=O)CSC1=C(C#N)C(c2ccc3c(c2)OCO3)CC(=O)N1 (stereo not given),13.1% (active)
9,N#CC1=C(N)OC2=C(CCC/C2=C/c2ccoc2)C1c1ccoc1 (stereo not given),80.8% (inactive)
10,O=C(NCc1ccc2c(c1)OCO2)C1CCC(CNS(=O)(=O)c2ccccc2)CC1 (stereo not given),92.2% (inactive)
11,COC(=O)CCN(C(=O)c1ccc2c(c1)OCO2)c1ccccn1,98.5% (inactive)
12,CC1CCCc2sc3nc(NCc4ccco4)n4ncnc4c3c21 (stereo not given),83.3% (inactive)
13,CCC(=O)OC1(C#CCOc2ccc(OC)cc2)CCN(C)CC1,105% (inactive)
14,O=C(CCCCn1c(=O)c2ccccc2n(Cc2ccc(Cl)cc2)c1=O)NCc1ccco1,29.6% (active)
15,CC1CNCCN1S(=O)(=O)c1cccc2cnccc12 (stereo not given),102% (inactive)
16,CN(Cc1ccccc1)C(=O)c1cc(-c2ccc(Br)cc2)on1,103% (inactive)
17,CCOc1ccc2nc(SCC(=O)Nc3ncccn3)[nH]c2c1,105% (inactive)
18,CCCC(=O)Nc1nnc(CC(=O)N2CCCC2)s1,96.9% (inactive)
19,Cc1csc(SCCn2c(N3CCCC3)nc3c2c(=O)[nH]c(=O)n3C)n1,100% (inactive)
20,Cc1ccccc1NC(=O)CN1CCC(NC(=O)Nc2ccccc2)CC1,84.8% (inactive)

row,SMILES,viability
1,COc1cc2c(=O)nc3n(c2cc1OC)C(c1ccccc1)N=C(N)N3 (stereo not given),97.1% (inactive)
2,CCOC(=O)c1[nH]c2cc(OC)c(OC)cc2c1NC(=O)C(C)N1CCN(Cc2ccccc2)CC1 (stereo not given),59.2% (inactive)
3,O=C(Nc1ncnc2sc3c(c12)CCC3)c1ccco1,80.1% (inactive)
4,CC(C)(C#N)Nn1cnnc1,85.9% (inactive)
5,CCC1CCCCN1CCCNC(=O)c1ccc(CS(=O)(=O)Cc2ccccc2F)o1 (stereo not given),92.9% (inactive)
6,COc1cccc(OCc2nnc(SCC(=O)OCc3ccccc3)o2)c1,97% (inactive)
7,CC(=O)[C@H]1[C@H](C#N)C[C@H]2[C@@H]3CC=C4C[C@@H](O)CC[C@]4(C)[C@H]3CC[C@@]21C,87% (inactive)
8,Cc1ccc(CNc2cc(-c3nn4c(C)nnc4s3)ccc2C)s1,58.8% (inactive)
9,Cn1c(=O)c2c(nc(Br)n2CCSc2nnnn2-c2ccccc2)n(C)c1=O,80.4% (inactive)
10,COc1ccc(NS(=O)(=O)c2ccc(N)cc2)nn1,104% (inactive)
11,CC(=O)NCCC(=O)Nc1ccc(C)c(F)c1,91.4% (inactive)
12,Clc1ccccc1CN1CCc2sccc2C1,99% (inactive)
13,Cn1c(=O)[nH]c(=O)c2c1nc(Br)n2Cc1ccccc1F,86.9% (inactive)
14,Cc1cc(NC(=O)CSc2nc(C3CC3)nc3sc4c(c23)CCC(C)C4)no1 (stereo not given),102% (inactive)
15,Cc1csc(NC(=O)c2cccs2)n1,89.7% (inactive)
16,O=C(NC1CCCC1)C(NS(=O)(=O)c1cccc2nsnc12)c1ccccc1 (stereo not given),79% (inactive)
17,O=C(CSc1nnc(Cc2ccccc2)n1-c1cccc(Cl)c1)N1CCOCC1,85.6% (inactive)
18,Cc1ccc(-n2c(C)cc3c2CCCC3=O)cc1,93.3% (inactive)
19,COc1ccc(-n2c(SCC(N)=O)nc3sc4c(c3c2=O)CCN(C)C4)cc1,101% (inactive)
20,CCOC(=O)C1CCN(C(=O)Nc2ccc3nc(C)c(C)nc3c2)CC1,95.5% (inactive)
